From PubChem
Most compounds without a hit are left out; they make up all but 18% or so of the library.
LDHA block = inhibitors of human lactate dehydrogenase A; P00338; purified LDHA, NADH/diaphorase-resazurin fluorescence; hits give low values; activity change, % (values are at about 110 or 230 µM); 0.15% of 480,000 active; AID 1347041; in the data active = activity change below about -30%; inconclusive = mostly about -25% to -30%
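Remaining NADH was detected by diaphorase (0.133 mg/mL) converting 37 µM resazurin to fluorescent resorufin, read at 0 and 20 minutes. The preceding 5-minute room-temperature reaction used 2 nM LDHA, 0.2 mM sodium pyruvate and 0.06 mM NADH at pH 7.4.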
IL-1B inflam inh = inflammasome signaling inhibition, IL-1 beta readout | 4.7% of 360,000 active | THP-1 LPS/ATP IL-1B secretion, AlphaLISA, 16 h; hits give low values | activity change, % at 57.5 µM; in the data active = activity change below about -50%; inconclusive = mostly about -30% to -49%
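Secreted IL-1B measured by AlphaLISA bead assay after 16 h compound exposure of THP-1 cells; compounds (final up to 57.5 uM) added 1 h before LPS (250 ng/mL) and ATP (1.25 mM) stimulation; lower signal means less secretion.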
RORg inh = inhibitors of mouse ROR gamma transcriptional activity; Drosophila S2 Gal4-RORgamma UAS-luciferase reporter, 20 h; AID 2551; Potency, µM (titrated, usually from 53.6 µM), most hits filed as inhibitors; 5.4% of 310,000 active; also: nearly all actives have a fitted effect of over 60% in size
Target sequence (P51450 whole entry, looked up, the tested form may be a part): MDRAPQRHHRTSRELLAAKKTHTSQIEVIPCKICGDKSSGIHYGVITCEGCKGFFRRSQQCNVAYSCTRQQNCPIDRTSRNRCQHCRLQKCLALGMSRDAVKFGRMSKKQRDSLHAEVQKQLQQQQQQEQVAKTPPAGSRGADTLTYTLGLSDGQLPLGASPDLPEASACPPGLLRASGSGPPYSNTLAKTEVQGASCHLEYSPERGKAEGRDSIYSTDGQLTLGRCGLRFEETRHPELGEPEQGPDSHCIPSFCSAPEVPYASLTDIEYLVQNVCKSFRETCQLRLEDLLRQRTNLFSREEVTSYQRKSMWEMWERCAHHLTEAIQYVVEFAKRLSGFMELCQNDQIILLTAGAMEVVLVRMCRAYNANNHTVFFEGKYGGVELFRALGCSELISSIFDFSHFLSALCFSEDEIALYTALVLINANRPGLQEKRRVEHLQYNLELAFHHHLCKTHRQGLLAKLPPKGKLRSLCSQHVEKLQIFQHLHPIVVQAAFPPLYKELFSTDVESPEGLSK
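Luminescence from a UAS-regulated Photinus luciferase reporter in stably transfected Drosophila Schneider cells is measured; decreased signal marks ROR gamma inhibition. Fusion expression is induced by 700 uM copper sulfate for 20 hr.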
VP16 counter = inhibits Gal4-VP16 luciferase reporter, ROR gamma counter-screen. Drosophila S2 Gal4-VP16 UAS-luciferase, luminescence, 20 h. Potency, µM (titrated, usually from 53.6 µM), hits mostly inhibitors. 3.5% of 310,000 active;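 also: Gal4-VP16 expression switched on by copper sulfate through the metallothionein promoter; nearly all actives have a fitted effect of over 50% in size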
DT40 TDP1 no CPT = qHTS for Inhibitors of human tyrosyl-DNA phosphodiesterase 1 (TDP1): qHTS in cells in absence of CPT | DT40 Tdp1-/- hTDP1 cells, no CPT, ATP luminescence, 48 h | Potency, µM (top dose mostly 46.2 µM), most hits filed as inhibitors | 15% of 420,000 active | AID 686978, 2013; also: nearly all actives have a fitted effect of over 55% in size
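Camptothecin absent (DMSO only). Human TDP1-complemented DT40 knockout cells, 400 cells/well, 37 °C for minimum 48 hr; ATP measured via CellTiter-Glo, 30 min dark incubation, luminescence.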
TDP1 cell CPT = DT40-hTDP1 cell growth loss with CPT; chicken DT40 Tdp1-/-;hTDP1 cells + 20 nM CPT, ATP luminescence, 48 h; Potency, µM (top dose mostly 46.2 µM), hits mostly inhibitors; 12% of 420,000 active; also: nearly all actives have a fitted effect of over 55% in size
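Chicken DT40 Tdp1-/- cells stably complemented with human TDP1 were seeded at 400 cells/well in medium containing 20 nM camptothecin, exposed to pin-transferred compounds, and grown at 37 °C for at least 48 hr. Viability was read as ATP luminescence.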
Hits are given with their value; i = inactive; ? = inconclusive; nt = no result given; ! = a repeat was not active; [ ] = another dose, or the depositor's remark. Unless noted, calls follow the shape of the dose curve; as a rule, active = well fitted curve in the direction sought with a large enough effect; inconclusive = small, poorly fitted or top-dose-only effect, or another doubt; inactive = no such curve, though single readings can be large; an effect the other way counts as inactive or inconclusive.

SMILES | LDHA block | IL-1B inflam inh | RORg inh | VP16 counter | DT40 TDP1 no CPT | TDP1 cell CPT
CC(NC(=O)CCl)c1ccccc1Br (stereo unspecified) | i | -96.3 | i | i | 14.6µM | ?
Cc1c(CN(C)C(=O)c2cc(-c3ccccc3)nc3ccc(Br)cc23)cnn1C | i | nt | nt | nt | 10µM | 21µM
N/C(=N\OC(=O)c1ccc(Cl)c([N+](=O)[O-])c1)c1ccccc1 | i | i | i | i | ? | i
COc1ccc([C@H]2C[C@H](O)[C@@H](n3cc(C4CC4)nn3)CN2Cc2cccs2)cc1 | i | i | nt | nt | 12µM | ?
O=C(NC(=S)NNC(=O)c1ccccc1[N+](=O)[O-])c1ccccc1 | i | i | 4.5µM | 3.2µM | ? | ?
Cc1ccc(C(=O)c2oc3ccc(Cl)cc3c2NC(=O)CN2CCN(C)CC2)cc1 | i | -56.9 | ? | ? | 20.6µM | ?
O=C(O)CSc1nc2ccccc2n1-c1ccccc1 | i | -81.3 | i | i | i | i
CC1(C)CC(=O)C(C(C2=C(O)CC(C)(C)CC2=O)c2cccc(O)c2)C(=O)C1 (stereo unspecified) | i | i | i | i | i | i
CC(NC(=O)/C=C/c1cnc2ccccc2n1)C12CC3CC(CC(C3)C1)C2 (stereo unspecified) | i | i | i | ? | 18.4µM | ?
S=C(NCCCc1cnc[nH]1)NCCN(Cc1ccc(Cl)c(Cl)c1)c1ccc(Br)cn1 | i | nt | nt | nt | nt | nt
O=S(=O)(NC(c1ccccc1)c1ccccn1)c1cccs1 (stereo unspecified) | i | nt | nt | nt | nt | nt
Cc1ccc2c(CN(C)Cc3nc4ccccc4c(=O)[nH]3)cc(=O)oc2c1C | i | nt | nt | nt | nt | nt
Cc1cccc(N2CCN(C(=O)C3CCN(S(=O)(=O)c4cn(C)c(C)n4)CC3)CC2)c1C | i | nt | nt | nt | nt | nt
O=C(CCC(=O)NCCO)NCCO | i | i | i | i | i | i
CCOc1ccc(/C=C(\C#N)c2nc3ccccc3[nH]2)c(OCC)c1 | i | nt | nt | nt | nt | nt
CCOC(=O)c1ccc(NC(=S)NCC(O)c2ccccc2)cc1 (stereo unspecified) | i | i | i | i | 18.4µM | ?
CC(=O)N1CCC2(CC1)CC(=O)c1ccc(OCC(=O)NCCC(C)C)cc1O2 | i | nt | nt | nt | nt | nt
CN1/C(=C\C(=O)COC(=O)c2ccc(O)cc2)C(C)(C)c2ccccc21 | i | i | i | ? | 16µM | 15µM
COc1ccc(C(=O)Nc2cccc(-c3nnc(-c4ccco4)o3)c2)cc1 | i | i | ? | ? | 16µM | 18µM
Cn1cccc1/C=N/NC(=O)c1cc2ccccc2cc1O | i | i | 1.4µM | 2µM | 21µM | i
CC(C)c1nnc(NC(=O)CCc2ncc(-c3ccccc3)o2)s1 | i | nt | nt | nt | nt | nt
Cc1cc(N/N=C/c2ccc(O)cc2O)nc(-c2ccccc2O)n1 | i | -77.3 | i[10 µM] | i | ? | ?
CC(Oc1ccc(Br)cc1Cl)C(=O)NC1(C#N)CCCCC1 (stereo unspecified) | i | nt | nt | nt | nt | nt
O=C(NC(=S)Nc1ccc2c(c1)OCCO2)c1ccco1 | i | i | ? | ? | i | i
CC(C)N(C(=O)[C@H]1C[C@H](CC(=O)NCc2cccc(C(F)(F)F)c2)C(=O)N2CCc3c([nH]c4cc(-c5ccco5)ccc34)[C@]12C)C(C)C | i | -67.4 | nt | nt | ? | ?
SMILES | LDHA block | IL-1B inflam inh | RORg inh | VP16 counter | DT40 TDP1 no CPT | TDP1 cell CPT
CC(=O)Nc1cc(C)nn1-c1nc(C)cc(C)n1 | i | i | ? | i | i | i
CCOc1cccc(=O)c2c(C)n(Cc3ccco3)c(C)c12 | i | i | i | 3.55µM | i | i
Cc1sc(NC(=O)CN(Cc2ccc(F)cc2)C(=O)C(C)C)c(C(N)=O)c1C | i | ? | i | i | 2.3µM | 3.7µM
O=C(/C=C/c1ccc(O)c(O)c1)NC(=O)c1ccccc1O | i | i | i | i | i[9.04 µM] | i[9.04 µM]
CC(C(=O)NC1CCCCC1)(c1ccccc1)c1ccccc1 | i | nt | nt | nt | nt | nt
CC1=C(C(=O)Nc2ccccc2)C(c2ccc(Cl)cc2Cl)NC(=S)N1 (stereo unspecified) | i | nt | nt | nt | nt | nt
Cc1cccc(Cc2c(C)nc3nc(SCC(=O)NCc4ccccc4)nn3c2C)c1 | i | nt | nt | nt | ? | 20.6µM
Cn1c(=O)c(C(=O)NNC(=O)c2ccccc2Cl)c(O)c2ccccc21 | i | i | 11µM | ? | 18µM | ?
CCN(CC(=O)NCc1cccs1)C(=O)c1cccc(S(=O)(=O)Nc2ccc(OC)cc2)c1 | i | i | nt | nt | i | i
O=C(NC1CC1)c1ccc(CSCc2ccc(Cl)cc2)o1 | i | i | nt | nt | 20.6µM | ?
Cc1ccc(-c2nc(CC(=O)NC3CCCC(C(F)(F)F)C3)cs2)cc1 (stereo unspecified) | i | nt | nt | nt | nt | nt
CCOc1ccccc1CNC(=O)Cn1ccc2cc(S(=O)(=O)N3CCC(C)CC3)ccc21 | i | i | i | ? | 21µM | ?
COc1ccc(C(=O)NNC(=O)OC(C)(C)C)cc1 | i | i | i | i | i | i
CCN(CC)c1ccc(C(=C2C=CC(=[N+](CC)CC)C=C2)c2ccccc2)cc1 | i | -119.6 | 2.51µM | 35.5µM | 0.146µM | 0.164µM
CCOC(=O)N/N=C(C)/C=C/c1ccco1 | i | i | ? | i | i | i
Nc1nccnc1C(=O)NCc1cccnc1-n1cncn1 | i | nt | nt | nt | nt | nt
Cc1csc2nc(COc3ccc(NC(=O)COc4ccccc4F)cc3)cc(=O)n12 | i | nt | nt | nt | 15µM | ?
C=C(C)COc1ccc(-c2ncncc2-c2ccccc2OC)c(O)c1 | i | i | i | ? | ? | ?
O=C(/C=C/c1ccccc1)c1ccccc1 | i | ? | i | i | i | 15µM
Cc1csc(SCC(=O)Nc2sccc2C(N)=O)n1 | i | i | i | i | i | i
COc1ccc(F)cc1S(=O)(=O)Nc1ccc2c(c1)CCCN2C(=O)c1cccs1 | i | nt | nt | nt | 18µM | ?
COc1ccc(Cl)cc1NC(=O)c1nc2ccccc2nc1N1CCCC1 | i | nt | nt | nt | nt | nt
Cc1c(Cl)cccc1S(=O)(=O)N(Cc1nccn1C)C1CC1 | i | nt | nt | nt | nt | nt
O=C(NNC(=S)NC(=O)c1cccc([N+](=O)[O-])c1)c1ccc(O)cc1 | i | i | 12.6µM | 12.6µM | i | i
COc1ccc(-c2cc(-c3ccc(O)cc3)nc(N)c2C#N)cc1 | i | i | i | i | 23.1µM | ?
CCc1ccc(/C=C/C(=O)c2ccc(N3CCOCC3)cc2)cc1 | i | -89 | i | i | ? | ?
